# Assay results: ChEMBL document CHEMBL1157539, “Thousands of chemical starting points for antimalarial lead identification” (Nature, 2010)
# Key:
# Assay type in all cases: functional
# [1] = test system: Plasmodium falciparum; assay: GSK_TCMDC: Inhibition of Plasmodium falciparum 3D7 in whole red blood cells, using parasite LDH activity as an index of growth. Test compounds present at 2uM
# [2] = test system: Plasmodium falciparum; assay: GSK_TCMDC: Inhibition of Plasmodium falciparum Dd2 in whole red blood cells, using parasite LDH activity as an index of growth. Test compounds present at 2uM
# [3] = test system: HepG2; assay: GSK_TCMDC: Percent inhibition of human HepG2 cell line. Test compounds present at 10uM.
compound,measurement,setting,value
COc1cc(CCN(C)Cc2ccc(OC)c(OC)c2)ccc1NC(=O)c1cccc2c(O)c3cccc(F)c3nc12,Inhibition,[1],100%
same,Inhibition,[2],26%
same,Inhibition,[3],14%
COc1cccc(-c2csc(C(=O)NCC3CCN(Cc4ccc(C(C)C)cc4)C3)c2)c1.O=C(O)C(F)(F)F (stereo not drawn),Inhibition,[1],86%
same,Inhibition,[2],9%
same,Inhibition,[3],35%
CCOC(=O)c1nc(-c2cccc(F)c2)[nH]c1N.Cl,Inhibition,[1],98%
same,Inhibition,[2],2%
same,Inhibition,[3],0%
CN(C)Cc1ccc2cc(NC(=O)c3ccc(-c4ccc(Cl)cc4)cc3)ccc2n1.O=C(O)C(F)(F)F,Inhibition,[1],86%
same,Inhibition,[2],30%
same,Inhibition,[3],60%
Cl.O=C(NC1CCC(CCN2CCc3ccc(-c4cnccn4)cc3CC2)CC1)c1cccc(-n2cccn2)c1 (stereo not drawn),Inhibition,[1],93%
same,Inhibition,[2],1%
same,Inhibition,[3],23%
COc1cc(NC(=O)Nc2cc(C)nc3ccccc23)cc(OC)c1,Inhibition,[1],100%
same,Inhibition,[2],57%
same,Inhibition,[3],5%
COc1ccc(CN2CCC(NCc3cccc(C(F)(F)F)c3)CC2)cc1.O=C(O)C(F)(F)F,Inhibition,[1],99%
same,Inhibition,[2],8%
same,Inhibition,[3],6%
COC(=O)c1cc(NC(=O)Nc2ccc(Cn3ncc(N4CCCNCC4)c(Cl)c3=O)cc2)cc(C(=O)OC)c1.O=C(O)C(F)(F)F,Inhibition,[1],96%
same,Inhibition,[2],90%
same,Inhibition,[3],0%
Cc1cccc(CC(=N)NCCCCCCNC(=N)Cc2cccc(C)c2)c1.Cl,Inhibition,[1],97%
same,Inhibition,[2],97%
same,Inhibition,[3],12%
CCCCC1(c2ccc(F)cc2)NC(=O)N(CC(=O)c2cc(C)n(Cc3ccco3)c2C)C1=O (stereo not drawn),Inhibition,[1],82%
same,Inhibition,[2],28%
same,Inhibition,[3],6%
COc1ccc(NC(=O)NC2CCN(CCCOc3ccnc4cc(Cl)ccc34)C2)cc1OC (stereo not drawn),Inhibition,[1],90%
same,Inhibition,[2],16%
same,Inhibition,[3],6%
CO/C(=C\C=C\c1cc2cc(Cl)c(Cl)cc2[nH]1)C(=O)NCCCCN1CCN(c2ccccc2OC)CC1,Inhibition,[1],100%
same,Inhibition,[2],96%
same,Inhibition,[3],55%
Fc1ccc(Nc2ccnc3cc(I)ccc23)c(Cl)c1,Inhibition,[1],95%
same,Inhibition,[2],24%
same,Inhibition,[3],35%
COc1ccc2ncc(F)c(CCN3CC4CCCC4(CNCc4ccc5c(n4)NC(=O)CS5)C3)c2n1.Cl (stereo not drawn),Inhibition,[1],87%
same,Inhibition,[2],28%
same,Inhibition,[3],18%
NC(=O)c1ccc(C(=O)Nc2cccc(-c3cccc(-c4nc5cc(C(F)(F)F)ccc5[nH]4)c3)c2)cc1,Inhibition,[1],100%
same,Inhibition,[2],36%
same,Inhibition,[3],63%
CO/C(=C\C=C\c1cc2cc(Cl)c(Cl)cc2[nH]1)C(=O)NC1CC2CCCC(C1)N2C (stereo not drawn),Inhibition,[1],93%
same,Inhibition,[2],51%
same,Inhibition,[3],42%
Cc1cc(N[C@@H](CC(C)C)C(=O)NCc2cccs2)nc(NCCc2ccc(F)cc2)n1.O=C(O)C(F)(F)F,Inhibition,[1],100%
same,Inhibition,[2],59%
same,Inhibition,[3],20%
CC(C)(C)c1ccc2nccc(Nc3cccc(O)c3)c2c1,Inhibition,[1],99%
same,Inhibition,[2],100%
same,Inhibition,[3],8%
CCCCn1c(-c2ccco2)nc2c(c(=O)c3ccccc3n2C)c1=O,Inhibition,[1],87%
same,Inhibition,[2],64%
same,Inhibition,[3],11%
COc1ccc(-c2nc3cc4ccccc4nc3[nH]2)c(OCC(O)CNC(C)C)c1.Cl (stereo not drawn),Inhibition,[1],98%
same,Inhibition,[2],96%
same,Inhibition,[3],19%
Cc1cc(=NN=Cc2ccccn2)c2cc(F)ccc2[nH]1,Inhibition,[1],100%
same,Inhibition,[2],96%
same,Inhibition,[3],9%
Nc1c2c(nc3ccc(Oc4ccc(Br)cc4Br)cc13)CCCC2,Inhibition,[1],99%
same,Inhibition,[2],47%
same,Inhibition,[3],33%
CCOc1ccc(-c2nonc2NC(=O)c2ccccc2OC)cc1OCC,Inhibition,[1],100%
same,Inhibition,[2],99%
same,Inhibition,[3],24%
Cc1cnc(NCC2CCCCC2)nc1NCC(=O)Nc1ccccc1.O=C(O)C(F)(F)F,Inhibition,[1],90%
same,Inhibition,[2],51%
same,Inhibition,[3],21%
CCOC(=O)c1cn(CC)c2cc(OCc3ccccc3)ccc2c1=O,Inhibition,[1],97%
same,Inhibition,[2],96%
same,Inhibition,[3],2%
Cc1ccc(S(=O)(=O)N(CCCNCc2cccc(O)c2)c2ccccc2)cc1,Inhibition,[1],95%
same,Inhibition,[2],94%
same,Inhibition,[3],6%
COc1ccc(CCc2ccc(-c3c(C)[nH]c(C)c(Cl)c3=O)cc2)cc1OC,Inhibition,[1],99%
same,Inhibition,[2],97%
same,Inhibition,[3],0%
Cl.N=C(N)c1ccc(OCc2cccc(COc3ccc(C(=N)N)cc3I)c2)c(I)c1,Inhibition,[1],100%
same,Inhibition,[2],100%
same,Inhibition,[3],7%
Cn1c(Nc2cc(C(C)(C)C)on2)nc2cc(Nc3ccnc(Nc4cccc(S(=O)(=O)N5CCOCC5)c4)n3)ccc21,Inhibition,[1],100%
same,Inhibition,[2],96%
same,Inhibition,[3],32%
CN(CCNCc1ccc(-c2cccc(-c3nc4ccccc4[nH]3)c2)cc1)S(C)(=O)=O.O=C(O)C(F)(F)F,Inhibition,[1],100%
same,Inhibition,[2],29%
same,Inhibition,[3],9%
COc1ccc2c(OC)ccc(CNCCCCCCNCc3ccc(OC)c4ccc(OC)cc34)c2c1.CS(=O)(=O)O,Inhibition,[1],100%
same,Inhibition,[2],98%
same,Inhibition,[3],100%
CCC(CC)CN1C(=O)C(c2ccccc2)(c2ccccc2)N=C1N.O=CO,Inhibition,[1],97%
same,Inhibition,[2],81%
same,Inhibition,[3],14%
CC(O)C1CCCCN1C(=O)c1ccc(-c2ccc(-c3nc4cc(F)ccc4[nH]3)cc2)cc1 (stereo not drawn),Inhibition,[1],100%
same,Inhibition,[2],99%
same,Inhibition,[3],43%
Cc1cccc(Nc2nc(N[C@@H]3CCCNC3)nc3cc[nH]c(=O)c23)c1.O=C(O)C(F)(F)F,Inhibition,[1],99%
same,Inhibition,[2],98%
same,Inhibition,[3],55%
Cc1ccc(Cn2nc(Cl)c(N3CCCNCC3)cc2=O)cc1NC(=O)Nc1ccc(-c2ccccc2)cc1.O=C(O)C(F)(F)F,Inhibition,[1],100%
same,Inhibition,[2],55%
same,Inhibition,[3],90%
Cc1cccc(Cl)c1S(=O)(=O)Nc1cccc(CCN2CCC(N3CCCCC3)CC2)c1,Inhibition,[1],91%
same,Inhibition,[2],18%
same,Inhibition,[3],34%
CC1(C)CCCC(=Cc2ccc(Br)cc2)C1(O)Cn1ccnc1 (stereo not drawn),Inhibition,[1],99%
same,Inhibition,[2],69%
same,Inhibition,[3],7%
O=C(Nc1cccc(Cl)c1)N(CCCn1ccnc1)Cc1csc(-c2ccc(CNCc3ccccc3)cc2)n1.O=C(O)C(F)(F)F,Inhibition,[1],100%
same,Inhibition,[2],45%
same,Inhibition,[3],11%
O=C(N[C@@H](CC1CCCCC1)C(=O)NCCN1CCCCC1)c1ccc(O)c(-c2ccc(Cl)c(Cl)c2)c1,Inhibition,[1],97%
same,Inhibition,[2],99%
same,Inhibition,[3],14%
Cl.Cn1c(=N)n(CC(=O)N2CCc3ccc(Cl)cc3C2Cc2ccc(Cl)c(Cl)c2)c2ccccc21 (stereo not drawn),Inhibition,[1],100%
same,Inhibition,[2],52%
same,Inhibition,[3],99%
OC(CNc1ccnc(Nc2cccc(Cl)c2)n1)c1ccccc1C(F)(F)F (stereo not drawn),Inhibition,[1],95%
same,Inhibition,[2],36%
same,Inhibition,[3],40%
CN(C)Cc1ccc(-c2ccc3c(Nc4ccc(Cl)cc4F)ccnc3c2)o1,Inhibition,[1],100%
same,Inhibition,[2],99%
same,Inhibition,[3],13%
CN1CCN(Cc2ccc(-c3cc4nccc(Nc5ccc(Oc6ccccc6)cc5)c4cc3Cl)o2)CC1,Inhibition,[1],100%
same,Inhibition,[2],99%
same,Inhibition,[3],3%
O=C(Nc1ccc(S(=O)(=O)N2CCCCC2)cc1)c1cc(-c2cc(Cl)ccc2O)n[nH]1,Inhibition,[1],97%
same,Inhibition,[2],87%
same,Inhibition,[3],36%
CCN(CC)CCN(Cc1ccc(-c2ccc(C(F)(F)F)cc2)cc1)C(=O)Cn1c(CCc2ccc(F)cc2)nc(=O)c2sccc21.O=C(O)C(O)C(O)C(=O)O,Inhibition,[1],99%
same,Inhibition,[2],90%
same,Inhibition,[3],100%
CC(C)Nc1cc(C(=O)N[C@@H](Cc2ccccc2)[C@H](O)CNCc2cccc(C(F)(F)F)c2)c(F)c(N2CCCCS2(=O)=O)c1.O=CO,Inhibition,[1],93%
same,Inhibition,[2],78%
same,Inhibition,[3],0%
CC(Nc1ccnc2cc(Cl)ccc12)c1ccc(S(N)(=O)=O)cc1 (stereo not drawn),Inhibition,[1],96%
same,Inhibition,[2],21%
same,Inhibition,[3],5%
CC(CNC1CCN(CCn2c(=O)ccc3ccc(F)cc32)CC1)c1ccccc1 (stereo not drawn),Inhibition,[1],85%
same,Inhibition,[2],4%
same,Inhibition,[3],0%
COc1cc(NCCCCNc2ccc(Cl)c(Cl)c2)nc2ccccc12,Inhibition,[1],100%
same,Inhibition,[2],68%
same,Inhibition,[3],22%
Cn1c(NCc2cc(F)cc3c2OCOC3)nc2cc(Nc3ccnc(Nc4cccc(CS(C)(=O)=O)c4)n3)ccc21,Inhibition,[1],100%
same,Inhibition,[2],100%
same,Inhibition,[3],0%
Cc1cc(C(=O)Nc2ccc3c(c2)CCN3C2CCN(Cc3cccc(F)c3F)C2)no1 (stereo not drawn),Inhibition,[1],95%
same,Inhibition,[2],94%
same,Inhibition,[3],0%
